According to the supplement of paper PMC6555819:

Columns and labels:
Assay in all cases: PBM binding z-score (relative to random genomic background probes); higher = stronger binding; sequences stand for … in GC…GCGATTGACAGCGTAGAATGAAGG
[1] = tested on: FXR:RXRa (NR concentration 270 nM, RXRa partner concentration 90 nM)
In short: (§1)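 Custom Agilent 4×180K protein-binding microarrays carried double-stranded probes, each with a 34-nt variable region. These regions held direct-repeat seeds, single-nucleotide variants, half-site ablations and random human genomic background sequences. Ligand-free nuclear receptor dimers were incubated on the arrays for 1 h, antibodies against each partner (one per run) detected binding, and scanned fluorescence was regression-normalized. Binding z-scores take the random background probes as reference.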

[2] = tested on: LXRa:RXRa (NR concentration 270 nM, RXRa partner concentration 90 nM)
In short: as §1

[3] = tested on: LXRa homodimer (NR concentration 270 nM)
In short: as §1

[4] = tested on: LXRb:RXRa (NR concentration 270 nM, RXRa partner concentration 90 nM)
In short: as §1

[5] = tested on: LXRb homodimer (NR concentration 270 nM)
In short: as §1

[6] = tested on: PPARa:RXRa (NR concentration 270 nM, RXRa partner concentration 90 nM)
In short: as §1

[7] = tested on: PPARg:RXRa (NR concentration 180 nM, RXRa partner concentration 90 nM)
In short: as §1

[8] = tested on: PPARg:RXRa 270nM:90nM, anti-RXR (NR concentration 270 nM, RXRa partner concentration 90 nM)
In short: as §1

[9] = tested on: PPARg:RXRa 30nM:10nM, anti-RXR (NR concentration 30 nM, RXRa partner concentration 10 nM)
In short: as §1

[10] = tested on: PPARg:RXRa 90nM:30nM, anti-RXR (NR concentration 90 nM, RXRa partner concentration 30 nM)
In short: as §1

[11] = tested on: PPARg:RXRa DBDmut IVT, anti-RXR (DBD mutation: RXRa K156A/R161A, NR concentration 270 nM, RXRa partner concentration 90 nM)
In short: as §1

[12] = tested on: PPARg:RXRa IVT, anti-PPARg (NR concentration 270 nM, RXRa partner concentration 90 nM)
In short: as §1

[13] = tested on: PPARg DBDmut:RXRa IVT, anti-PPARg (DBD mutation: PPARg1 K132A/R137A, NR concentration 270 nM, RXRa partner concentration 90 nM)
In short: as §1

[14] = tested on: PPARg DBDmut IVT, anti-PPARg (DBD mutation: PPARg1 K132A/R137A, NR concentration 270 nM)
In short: as §1

[15] = tested on: PPARg homodimer (NR concentration 180 nM)
In short: as §1

[16] = tested on: PXR:RXRa (NR concentration 270 nM, RXRa partner concentration 90 nM)
In short: as §1

[17] = tested on: PXR homodimer (NR concentration 270 nM)
In short: as §1

[18] = tested on: RARa:RXR (NR concentration 270 nM, RXRa partner concentration 90 nM)
In short: as §1

[19] = tested on: RARa homodimer (NR concentration 270 nM)
In short: as §1

[20] = tested on: RARb:RXRa (NR concentration 270 nM, RXRa partner concentration 90 nM)
In short: as §1

| Sequence | PBM binding z-score [1] | PBM binding z-score [2] | PBM binding z-score [3] | PBM binding z-score [4] | PBM binding z-score [5] | PBM binding z-score [6] | PBM binding z-score [7] | PBM binding z-score [8] | PBM binding z-score [9] | PBM binding z-score [10] | PBM binding z-score [11] | PBM binding z-score [12] | PBM binding z-score [13] | PBM binding z-score [14] | PBM binding z-score [15] | PBM binding z-score [16] | PBM binding z-score [17] | PBM binding z-score [18] | PBM binding z-score [19] | PBM binding z-score [20] |
| --- | --- | --- | --- | --- | --- | --- | --- | --- | --- | --- | --- | --- | --- | --- | --- | --- | --- | --- | --- | --- |
| ATATGTAGGTTTAGGGTCATTCAGGTTGGTTCGC | 4.11 | 3.91 | 1.71 | 3.97 | 1.36 | 4.59 | 5.96 | 6.54 | 4.91 | 6.7 | 2.89 | 3.81 | 1.35 | 1.25 | 2.95 | 5.07 | 4.08 | 4.48 | 2.17 | 2.79 |
| CCCTACGGGTCACTCCAGGTTATAGCATCGGAGT | 5.25 | 7.47 | 2.12 | 5.1 | 0.052 | 4.21 | 2.65 | 3.2 | 0.655 | 1.6 | 0.284 | 2.29 | -0.814 | -0.254 | 2.92 | 5.1 | 0.472 | 3.75 | 0.949 | 3.66 |
| TCTATTAGTTGAAGGACAACCGACGAGTCCGTTT | 0.875 | 0.862 | 0.762 | 0.67 | 0.653 | 0.754 | 0.353 | 2.04 | 4.25 | 3.08 | 2.84 | 0.286 | 0.961 | 1.19 | 1.31 | 1 | 1.09 | 0.65 | 1.51 | 0.981 |
| TCTCGGAGGAGACGAAAGGTCAGAGCTCGACATC | 2.04 | 2.95 | 1.15 | 2.59 | -0.403 | 3.49 | 3.2 | 5.01 | 3.66 | 4.7 | 0.912 | 1.49 | -0.00299 | -0.844 | 3.1 | 3.44 | -0.0245 | 4.57 | 1.35 | 3.44 |
| ATTGAAAGGTCGAGGTGAGTATAGAGAAAGGGAA | 4.46 | 3.8 | 0.427 | 2.93 | 1.15 | 4.7 | 4.5 | 3.84 | 1.72 | 3.01 | 0.763 | 2.77 | 1.27 | 1.65 | 2.49 | 2.7 | 0.738 | 3.64 | 1.83 | 4.28 |
| CAAATTAGGTCAAGAGGTCAAAGTCCGCTTCCCG | 7.34 | 6.64 | 6.19 | 6.05 | 2.41 | 6.6 | 9.93 | 8.63 | 8.32 | 9.12 | 8.5 | 8.22 | 3.42 | 1.71 | 8.6 | 6.49 | 3.51 | 8.33 | 5.28 | 5.74 |
| ACTAGTTAGTCAGCTGAGGTCACACACAATTCGG | 2.63 | 3.5 | 2.52 | 3.72 | 0.931 | 3.87 | 1.72 | 1.98 | 0.769 | 1.49 | 0.771 | 2.31 | 0.856 | 0.622 | 2.26 | 5.14 | 1.6 | 5.01 | 1.35 | 3.3 |
| GCTAGCAGGCCATATGGGTCACTCAATGACGGGC | 0.207 | 0.285 | -0.185 | 0.489 | -0.907 | 1.98 | 1.57 | 1.27 | -0.31 | 0.766 | 1.57 | 2.68 | -0.447 | -0.866 | -0.0235 | 0.585 | -0.337 | 1 | -0.311 | 1.62 |
| CGTCCAAGGTCATCAGGTCAGTGAAAGCGACGTG | 7.31 | 5.49 | 1.85 | 4.14 | 0.684 | 5.83 | 6.35 | 6.07 | 2.32 | 4.84 | 3.92 | 4.54 | 1.13 | -0.42 | 3.58 | 4.88 | 1.66 | 5.46 | 1.46 | 5.43 |
| ATATGTAGGTTAAGGGTCGTTCAGGTTGGTTCGC | 2.74 | 2.85 | 1.23 | 2.85 | 0.845 | 6.01 | 10.9 | 9.42 | 10.4 | 11 | 7.55 | 7.66 | 3.39 | 1.59 | 2.62 | 3.64 | 2.22 | 3.78 | 2.01 | 2.33 |
| CCTACTGGGCCAAAATGGTCATTGATGCCGATAA | -0.236 | -0.291 | -0.317 | -0.55 | -0.875 | 0.318 | 0.666 | 0.897 | -0.124 | 0.804 | 2.55 | 2.95 | -0.67 | -0.0275 | 0.212 | -0.439 | -0.289 | 0.45 | 0.0345 | 0.172 |
| TCGAGTAGGTTACGGGCATTCAGAATGGCGTCGA | 0.0323 | 0.894 | -0.574 | -0.0129 | -1.41 | 1.33 | 1.14 | 1.54 | 0.893 | 1.06 | 3.6 | 3.2 | -0.359 | -0.95 | -0.405 | 0.127 | -0.967 | 0.109 | -1.16 | 1.29 |
| TCTAGTTGGTCACGGAGGTCGCACACGACGGGTA | 0.941 | 1.09 | -0.0222 | 1.04 | 0.0566 | 2.04 | 1.61 | 2.28 | 2.83 | 2.43 | 2.12 | 2.88 | 0.487 | 0.825 | 1.19 | 1.79 | -0.0843 | 1.63 | 0.349 | 2.47 |
